# According to PubChem BioAssay (NCATS):
# Inconclusive results are not listed. Calls of active or inactive are those of the source. The call rests on the fitted dose curve; in most records, active means well fitted cell-killing curve with a large enough effect; inconclusive means small, poorly fitted or top-dose-only effect, or effect the other way; inactive means no such curve, though single readings can be large or run the other way.
# Test: Quantitative High-Throughput drug screen in 47 multiple myeloma cell lines against the NCATS MIPE library collection: Delta47_JCRB cell viability assay (AID 1918925; further: nearly all actives have a fitted effect of over 45% in size;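 on viability (% of DMSO): 0% = media-only wells and 100% = DMSO-only wells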)
# Conditions: Delta47 myeloma viability, CellTiter-Glo ATP, 48 h; series mostly up to 45.8 µM; viability (% of DMSO): at the top concentration
# How it was run: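 Approved and investigational drugs from MIPE 4.0 were added by pin tool to 500 cells per well. After 48 hours at 37C, ATP-based CellTiter-Glo luminescence indicated remaining viability.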
# Potency means the concentration at half of the fitted maximal effect.
SMILES,Potency,viability (% of DMSO)
COc1c(Cl)cc2c([nH]c3cnccc32)c1NC(=O)c1cccnc1C,2.96 µM (active),–
Cc1n[nH]c(C)c1Cc1sc2c(c1C(=O)N1C[C@H](O)CO1)c(=O)n(C)c(=O)n2CC(C)C,–,120% (inactive)
CC(C)(N)C(=O)N[C@H](COCc1ccccc1)C(=O)N1CCC2(CC1)CN(S(C)(=O)=O)c1ccccc12,7.43 µM (active),–
CNC(=O)c1ccc(C)c(-n2c(C)cc(OCc3ccc(F)cc3F)c(Br)c2=O)c1,14.8 µM (active),–
CN(C)c1ccc(C2Nc3ccc4ccccc4c3C3=C2C(=O)CC(C)(C)C3)cc1Br (configuration not stated),2.35 µM (active),–
O=C(NOC[C@H](O)CO)c1ccc(F)c(F)c1Nc1ccc(I)cc1F,0.0118 µM (active),–
C[C@H](NC(=O)Cc1cc(F)cc(F)c1)C(=O)N[C@@H]1C(=O)N(C)c2ccccc2-c2ccccc21,7.43 µM (active),–
CN(C)C(=O)c1ccc(S(=O)(=O)c2ccc(NC(=O)[C@@](C)(O)C(F)(F)F)c(Cl)c2)cc1,10.5 µM (active),–
CCc1cc(Nc2nccc(-c3c(-c4ccc(OC)c(C(=O)Nc5c(F)cccc5F)c4)nc4ccccn34)n2)c(OC)cc1N1CCC(N2CCN(S(C)(=O)=O)CC2)CC1,5.26 µM (active),–
COc1ccccc1[C@H](c1cccc2ccccc12)[C@@](C)(C#N)C(=O)N1CCC(c2cccc(C(F)(F)F)c2)CC1,8.33 µM (active),–
O=C(Nc1ccc(F)c(C(F)(F)F)c1)Nc1nnc(-c2ccncc2)s1,2.96 µM (active),–
COc1cc2c(cc1OC)CN(CCc1ccc(NC(=O)c3cccc4c(=O)c5cccc(OC)c5[nH]c34)cc1)CC2,–,104% (inactive)
CCOc1cc(C(=O)Nc2ccc(Cl)c(-c3nc4ccccc4[nH]3)c2)cc(OCC)c1OCC,18.7 µM (active),–
C[C@@H]1CN(Cc2ccc(F)cc2)[C@@H](C)CN1C(=O)c1cc2c(C(=O)C(=O)N(C)C)cn(C)c2cc1Cl,9.35 µM (active),–
COc1cc2nccc(Oc3ccc(NC(=O)NC4CC4)c(Cl)c3)c2cc1C(N)=O,13.2 µM (active),–
COc1cccc2cc(-c3nc(C4CCC(C(=O)O)CC4)n4ncnc(N)c34)[nH]c12 (configuration not stated),0.469 µM (active),–
Cn1cnc2c(F)c(Nc3ccc(Br)cc3Cl)c(C(=O)NOCCO)cc21,–,110% (inactive)
CC(C)OC(=O)C1=CN(C(=O)c2ccc(F)c(F)c2)CC(C)(C)c2c1[nH]c1ccccc21,–,87.8% (inactive)
Cc1cc(Nc2nc(N[C@@H](C)c3ncc(F)cn3)ncc2Cl)n[nH]1,–,98% (inactive)
CC[C@H](Nc1ncnc2nc[nH]c12)c1nc2cccc(F)c2c(=O)n1-c1ccccc1,5.26 µM (active),–
CNCc1ccc(-c2[nH]c3cc(F)cc4c3c2CCNC4=O)cc1,–,90.3% (inactive)
COc1nc(-c2ccc3c(c2)OCO3)n(-c2ccc(NC(=O)CSc3ccccc3)cc2)n1,–,116% (inactive)
